Bioassay records from PubChem BioAssay.
RXFP1 antag: qHTS Assay for Antagonists of the Relaxin Receptor RXFP1; activity change, negative = inhibition, % at 57.5 µM; Relaxin receptor 1 (Homo sapiens), Q9HBX9; HEK293-RXFP1, relaxin-stimulated cAMP HTRF, 30 min; active compounds read low; 350,000 compounds, 0.59% hits;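 active = activity change of -60% or lower, but not beyond a set lower limit; inconclusive = change between -60% and -40%, or beyond the set limit; inactive = change above -40%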; also: % is scaled to controls: 0 for no effect and ±100 for the full control effect
Target sequence (Q9HBX9 whole entry, looked up): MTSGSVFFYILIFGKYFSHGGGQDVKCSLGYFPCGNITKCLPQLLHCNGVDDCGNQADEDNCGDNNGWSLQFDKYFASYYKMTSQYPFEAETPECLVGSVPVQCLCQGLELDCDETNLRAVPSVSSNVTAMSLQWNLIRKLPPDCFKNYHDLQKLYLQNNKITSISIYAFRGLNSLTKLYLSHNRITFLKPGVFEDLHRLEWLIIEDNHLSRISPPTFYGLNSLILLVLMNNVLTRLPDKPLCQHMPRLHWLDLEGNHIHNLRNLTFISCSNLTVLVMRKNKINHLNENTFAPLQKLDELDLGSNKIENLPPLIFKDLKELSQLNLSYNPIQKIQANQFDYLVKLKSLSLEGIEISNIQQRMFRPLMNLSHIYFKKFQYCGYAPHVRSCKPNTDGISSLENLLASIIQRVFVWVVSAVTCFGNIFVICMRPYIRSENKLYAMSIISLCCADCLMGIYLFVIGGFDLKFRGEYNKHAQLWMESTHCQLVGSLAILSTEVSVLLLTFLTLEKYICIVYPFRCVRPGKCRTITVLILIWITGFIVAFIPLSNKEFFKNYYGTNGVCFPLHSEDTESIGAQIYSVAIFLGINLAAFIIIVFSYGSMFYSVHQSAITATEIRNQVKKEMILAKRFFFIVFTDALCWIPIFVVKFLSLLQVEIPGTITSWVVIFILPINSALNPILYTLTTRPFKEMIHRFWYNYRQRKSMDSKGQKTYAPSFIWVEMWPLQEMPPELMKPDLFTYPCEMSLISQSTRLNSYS
RXFP1 agonist: qHTS Assay for Agonists of the Relaxin Receptor RXFP1; Relaxin receptor 1 (Homo sapiens), Q9HBX9; HEK293T-RXFP1 cAMP TR-FRET, 30 min; response scale: percent of porcine relaxin response, buffer zero; Potency, µM (series often up to 57.5 µM), without a hit: at the top dose activation, most hits filed as activators; 370,000 compounds, 0.3% hits; AID 2676, 2010; active = well fitted activation curve with a large enough effect; inconclusive = small, poorly fitted or top-dose-only effect; also: potency is read from the fitted curve at half-maximal effect; % is scaled to controls: 0 for no effect and ±100 for the full control effect; nearly all actives have a fitted effect of over 60% in size
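HEK293T cells stably expressing RXFP1 were pretreated with the PDE4 inhibitor Ro 20174, exposed to compounds for 30 min at 37C, lysed, and cAMP was read by TR-FRET. Data normalized to buffer (basal) and 29 nM porcine relaxin (100%).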
gsp agonist: qHTS for Agonist of gsp, the Etiologic Mutation Responsible for Fibrous Dysplasia/McCune-Albright Syndrome: qHTS. Potency, µM (highest dose often 76.9 µM), for the others: at the top dose activation (cAMP increase), usual class: activators. 340,000 compounds, 0.13% hits. AID 624287, 2012. gsp mutant cells, cAMP HTRF, 30 min; active = well fitted activation curve with a large enough effect; inconclusive = small, poorly fitted or top-dose-only effect, or another doubt; inactive = no such curve, though single readings can be large or run the other way; cell line not stated here;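 also: phosphodiesterase inhibitor Ro 20-1724 added with compounds to block cAMP breakdown; potency is read from the fitted curve at half-maximal effect; nearly all actives have a fitted effect of over 60% in size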
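Cells stably selected in G418 were plated at 2000/well, grown 16-24 hr, then given compounds in DMSO with the PDE inhibitor […] (300 uM solution added) for 30 min at 37C; cAMP was read by HTRF.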
gsp antag: qHTS for Antagonists of gsp, the Etiologic Mutation Responsible for Fibrous Dysplasia/McCune-Albright Syndrome: qHTS; gsp-mutant cells, cAMP HTRF, 30 min; Potency, µM (highest dose often 76.9 µM), without a hit: at the top dose activity change, negative = inhibition, hits mostly inhibitors; 340,000 compounds, 0.4% hits; AID 624288, 2012; calls by dose curve; cell line not stated here;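 also: intracellular cAMP measured with PDE inhibitor Ro 20-1724 present during compound exposure; potency is read from the fitted curve at half-maximal effect; % is scaled to controls: 0 for no effect and ±100 for the full control effect; nearly all actives have a fitted effect of over 65% in size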
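Measurement of cellular cAMP by homogeneous time-resolved fluorescence following a 30 min compound exposure at 37C. The PDE inhibitor […] was present throughout; the assay buffer was DPBS with 0.05% BSA and 0.005% Tween 20.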
An asterisk follows results filed as active; ? = inconclusive; . = no result given; ! = not active in a repeat; [ ] = remark or other dose. Sampled rows, rich in hits. Any-hit rate of the full collection: about 0.9%.

SMILES | RXFP1 antag | RXFP1 agonist | gsp agonist | gsp antag
CCN(CC)CC(=O)Nc1c(C)cccc1C(=O)OC | 3.2 | . | . | .
COc1ccccc1Cn1c(CNS(=O)(=O)c2c(C)cc(C)cc2C)nc2cccnc21 | -20.5 | -0.4% | . | .
Cc1onc(-c2ccccc2)c1C(=O)Nc1cccc2nsnc12 | -4.4 | ? | 35.5µM* | 20.8%
COC(=O)CCCCC(CCSS/C(CCO)=C(\C)N(C=O)Cc1cnc(C)nc1N)SC(C)=O (centres undefined) | 2.3 | . | . | .
COc1ccc(C2CC(=O)c3cc(-c4nc(-c5ccc(Cl)cc5)cs4)c(=O)[nH]c3C2)cc1OC (centres undefined) | -4.6 | 17.9% | . | .
COc1cccc(N2CCN(C(=O)c3cnc4c(C)cccn4c3=O)CC2)c1 | -5.6 | 2.3% | . | .
CNC(=O)c1c(I)c(NC(=O)CCCCC(=O)Nc2c(I)c(C(=O)O)c(I)c(C(=O)NC)c2I)c(I)c(C(=O)O)c1I | 14.6 | . | . | .
COc1ccc(NC(=O)C/C(C)=N/NC(=O)c2ccco2)c([N+](=O)[O-])c1 | -66.2* | 3.0% | ? | 3.4%
CCC(Oc1ccccc1)C(=O)Nc1nnc(S(=O)(=O)N(CC)CC)s1 (centres undefined) | -10.9 | 24.8% | . | .
CCC(=O)N1CCN(c2nc(CC)nc3sc4c(c23)CCCC4)CC1 | 3.4 | 4.0% | 25.0%[15.4 µM] | 20µM*
O=C(Nc1ccc(Cl)cc1)Nc1cccc2nsnc12 | -34.7 | 3.6% | 5.3% | 39.8µM*
COc1ccc(CNC(=O)c2ccc3c(=O)n(CCCN4CCCC4=O)c(=S)[nH]c3c2)cc1 | -116.5* | 5.8% | 15.9%[15.4 µM] | -8.0%
CCN(CC)C(=O)COc1ccc(/C(C)=N/NC(=O)c2ccccc2-n2cccc2)cc1 | 4.6 | -1.4% | ? | -2.3%
COc1ccnc2c1CCCCC2S(=O)c1nc2ccccc2[nH]1 (centres undefined) | -13.2 | . | . | .
O=C(NNC(=S)NC(=O)c1ccccc1Cl)c1cccc([N+](=O)[O-])c1 | 8.7 | 2.0% | 8.5%[15.4 µM] | -4.0%
CCOC(=O)c1cccc(NC(=O)CCc2nnc3ccc(N4CCCCC4)nn23)c1 | 24.5 | 8.6% | 35.5µM* | -9.9%
CC1CCC(N2CC(=O)N(C3CCCCC3)C(c3ccc(F)cc3)C2=O)CC1 (centres undefined) | -8.2 | 2.8% | . | .
O=C(CCCl)NCCc1ccccc1 | -8.9 | . | . | .
Cc1ccc(SC(CC(=O)c2ccc(F)cc2)C(=O)O)cc1 (centres undefined) | -8.1 | 4.8% | -8.1%[15.4 µM] | -16.2%
CC1CCC(C(C)C)C(OC(=O)Cn2c(-c3ccc(Br)cc3)[n+](C)c3ccccc32)C1 (centres undefined) | -81.3*! | 0.0% | 0.1%[15.4 µM] | 7.4%
O=C(CN1C(=O)c2ccccc2S1(=O)=O)NC(Nc1ccccc1F)C(Cl)(Cl)Cl (centres undefined) | -105.1* | 2.6% | -17.8% | -23.6%
CCOC(=O)c1cccc(NC(=O)CCc2nnc3ccc(N4CCN(C)CC4)nn23)c1 | 20.9 | 12.1% | 28.6% | 12.0%
NS(=O)(=O)c1ccc(N2CCCCS2(=O)=O)cc1 | 25.4 | . | . | .
C=CCn1c(SCC(=O)NC2CCCC2)nc2scc(-c3ccco3)c2c1=O | -62.3* | 0.6% | -23.1% | -13.7%
CC1=C(C(=O)Nc2cccc(C(=O)N3CCN(c4cccc(C(F)(F)F)c4)CC3)c2)SCCO1 | -28.2 | 2.8% | 0.6% | 50.1µM*
SMILES | RXFP1 antag | RXFP1 agonist | gsp agonist | gsp antag
O=C(COc1ccc2ccccc2c1)NNC(=O)Cc1ccccc1 | -120.0* | 12.7% | -4.9% | -23.7%
CCC1(C)Cc2c(sc3nc(SC)[nH]c(=S)c23)CO1 (centres undefined) | 8.0 | 25.1µM* | ? | -5.8%
CCCOc1ccc(NC(=O)CC2C(=O)N(CC)C(=S)N2CCCN2CCN(Cc3ccccc3)CC2)cc1 (centres undefined) | -65.3* | 2.5% | 0.5% | 8.2%
COc1cc(CC(=O)OCC(=O)Nc2cc([N+](=O)[O-])ccc2Cl)cc(OC)c1OC | -2.4 | 4.4% | -16.9% | -14.5%
Cc1ccccc1N1CC(C(=O)Nc2nnc(SCCN3CCOCC3)s2)CC1=O (centres undefined) | 3.9 | 0.0% | ? | 31.6µM*
O=S(=O)(c1ccc(Br)cc1)N1CCCN(Cc2cccc(F)c2)CC1 | -20.3 | 0.3% | 5.4% | -7.1%
COc1cccc(N2CCN(c3ncnc4c3cnn4-c3ccc(C)cc3C)CC2)c1 | . | 2.3% | 2.2% | 7.94µM*
